Growth data for 15 compounds are collected here from PubChem BioAssay (NCI).

Among the test systems are T-47D breast; BT-549 breast; MDA-MB-435 melanoma; SW-620 colon; MCF7 breast; HCT-116 colon; HCC-2998 colon; KM12 colon.
Holding throughout (assay): NCI-60 one-dose screen, 48 h (100 = growth as untreated, 0 = no growth, -100 = all killed)
Holding throughout (details): 10 µM unless noted

This is part of a sample that, as a whole, favours compounds with a hit. Of some 83,000 tested, about 20% had one in any assay.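 Single-concentration screen, 48 h exposure, 96-well plates. Endpoint: percent growth. Below 10 = active.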 Values without a mark were called inactive. The source made the active and inactive calls.

Turning to `FC(F)(F)c1cc(N2CCCCC2)nc(NCCCNc2ccnc3cc(Cl)ccc23)n1`, the growth with T-47D breast is 37.7%; in the assay on BT-549 breast, 61.2%; in the assay on MDA-MB-435 melanoma, 76%; with SW-620 colon it was 94.3%; in the assay on MCF7 breast, 43.7%; with HCT-116 colon, 39.3%. In addition, the growth is 37.5% with HCC-2998 colon and 64.7% in the assay with KM12 colon.
`C/C(=N\NC(=O)c1ccc(C(C)(C)C)cc1)c1ccc(O)cc1O`: the growth was 24.4% in the assay with T-47D breast; 31.2% in the assay with BT-549 breast; 27.7% in the assay on MDA-MB-435 melanoma; 29.9% with SW-620 colon; 4.92% (active) in the assay on MCF7 breast; 18.5% with HCT-116 colon. Moreover, the growth in the assay with HCC-2998 colon was 8.71% (active); in the assay on KM12 colon, 22.8%.
Take `O=[N+]([O-])c1ccc(Oc2cccc3c(Oc4ccc([N+](=O)[O-])cc4[N+](=O)[O-])cccc23)c([N+](=O)[O-])c1`: the growth in the assay on T-47D breast was 81.7%; in the assay with BT-549 breast, 82.4%; in the assay with MDA-MB-435 melanoma, 106%; with SW-620 colon, 87.8%; with MCF7 breast it was 76.6%; with HCT-116 colon, 83.1%. Also, the values for the growth with HCC-2998 colon and in the assay with KM12 colon were 110% and 86.7%, respectively.
Consider `C=C1C(=O)O[C@H]2[C@H]1CC/C(COC(=O)NCc1ccc(Cn3c(=O)sn(CCCC)c3=O)cc1)=C\CC[C@@]1(C)O[C@@H]21`, for which the growth with T-47D breast was 26.2%; with BT-549 breast it was 53.3%; in the assay on MDA-MB-435 melanoma, 40.8%; in the assay on SW-620 colon, -47% (active); in the assay on MCF7 breast, 7.24% (active); in the assay with HCT-116 colon, 3.34% (active). Further, the growth in the assay with HCC-2998 colon was 97.7%; in the assay on KM12 colon, 101%.
With `Nc1nc(=O)n([C@H]2CC=C(CO)O2)cc1F`, the growth is 98.6% with T-47D breast; 114% in the assay with BT-549 breast; 97.8% in the assay on MDA-MB-435 melanoma; 90.5% in the assay with SW-620 colon; 95.8% in the assay on MCF7 breast; 108% in the assay with HCT-116 colon. Also, the values for the growth with HCC-2998 colon and in the assay on KM12 colon were 104% and 103%, respectively.
For `Cc1ccc(Nc2cc(N)nc(N)n2)cc1`, the growth in the assay on T-47D breast was 98.9%; in the assay on BT-549 breast, 113%; with MDA-MB-435 melanoma, 106%; in the assay on SW-620 colon, 102%; in the assay on MCF7 breast it was 86.5%; in the assay with HCT-116 colon, 104%. The growth in the assay with HCC-2998 colon is 96%; with KM12 colon, 95.5%.
On to `CC(C)(C)n1cc(-c2ccnc(NCCNS(=O)(=O)c3cccc4ccccc34)c2)c(-c2cccc(O)c2)n1`, for which the growth in the assay with T-47D breast was 31.4%; in the assay on BT-549 breast it was 60.5%; in the assay on MDA-MB-435 melanoma, 78.6%; in the assay on SW-620 colon, 35.8%; in the assay with MCF7 breast it was 49.4%; with HCT-116 colon it was 46.5%. The results for the growth in the assay with HCC-2998 colon and with KM12 colon were 66.3% and 57.5%, respectively.
Regarding `O=C1CC2C=CCN2C=C1NC(=O)c1ccccc1` (stereo not given), the growth is 99.8% with T-47D breast; 103% in the assay with BT-549 breast; 105% in the assay on MDA-MB-435 melanoma; 109% in the assay on SW-620 colon; 101% in the assay with MCF7 breast; 93.6% in the assay with HCT-116 colon. Moreover, the growth with HCC-2998 colon and with KM12 colon was 101% throughout.
As for `Cc1ccc(Nc2nc(N)nc(N)c2N=O)cc1Cl`, the growth was 5.56% (active) in the assay on T-47D breast; 98.7% in the assay on BT-549 breast; 89.1% in the assay on MDA-MB-435 melanoma; 95% in the assay on SW-620 colon; 36.4% in the assay on MCF7 breast; 78.2% in the assay with HCT-116 colon. In addition, the growth was 86% with HCC-2998 colon and 80.6% with KM12 colon.
In the case of `[2H]C([2H])([2H])Oc1ccc(/C=C/C(=O)/C=C(O)/C=C/c2ccc(OC([2H])([2H])[2H])c(OC([2H])([2H])[2H])c2)cc1OC([2H])([2H])[2H]`, the growth in the assay on T-47D breast was 21.8%; in the assay with BT-549 breast, 34.4%; in the assay on MDA-MB-435 melanoma it was 12.3%; in the assay on SW-620 colon, 27.4%; in the assay with MCF7 breast, 4.59% (active); in the assay with HCT-116 colon it was 5.1% (active). The growth is 76.4% in the assay with HCC-2998 colon and 30.6% in the assay with KM12 colon.
Turning to `CC1=C([Se]CC(OC(=O)[C@@H](CO)NC(=O)OC(C)(C)C)C(=O)NCCCCCC(=O)OCc2ccccc2)C(=O)c2ccccc2C1=O` (stereo not given in full), the growth is -94.3% (active) in the assay with T-47D breast; -98.6% (active) in the assay with BT-549 breast; -83.3% (active) in the assay on MDA-MB-435 melanoma; -42% (active) with SW-620 colon; -44.7% (active) with MCF7 breast; -88.9% (active) in the assay with HCT-116 colon. The figures for the growth with HCC-2998 colon and in the assay on KM12 colon were -92.5% (active) and -52.7% (active), respectively.
Regarding `CC(=O)OCC(=O)O[C@@H]1C[C@]2(C(C)C)O[C@@]1(C)[C@@H]1CC[C@@H](C)[C@H]1[C@@H]2OC(=O)/C=C/c1ccccc1`, the growth in the assay on T-47D breast was 48.6%; in the assay on BT-549 breast it was 2.51% (active); with MDA-MB-435 melanoma it was 95%; in the assay with SW-620 colon, 104%; with MCF7 breast, 77.8%; in the assay with HCT-116 colon, 81.5%. The figures for the growth in the assay on HCC-2998 colon and in the assay with KM12 colon were 101% and 90.2%, respectively.
Regarding `CN(C)c1ccc(/C=N/NC(=O)CSc2nc3sc4c(c3c(=O)n2-c2ccccc2)CCCCC4)cc1`, the growth in the assay on T-47D breast is 61.5%; in the assay with BT-549 breast, 71.2%; in the assay on MDA-MB-435 melanoma, 33.2%; with SW-620 colon it was 27.2%; in the assay on MCF7 breast, 35%; in the assay on HCT-116 colon it was 7.89% (active). Further, the growth is 39.4% in the assay with HCC-2998 colon and 38.5% in the assay on KM12 colon.
With `CCOC(=O)c1c(N)sc2cc(O)ccc12`, the growth with T-47D breast is 85.7%; in the assay on BT-549 breast, 93.3%; with MDA-MB-435 melanoma it was 107%; with SW-620 colon, 117%; in the assay on MCF7 breast it was 104%; in the assay with HCT-116 colon, 98.5%. In addition, the growth with HCC-2998 colon was 111%; in the assay with KM12 colon, 89.1%.
`O=C(/C=C/c1ccco1)Nc1ncc(Cc2ccc(F)cc2)s1`: the growth is 49.3% in the assay on T-47D breast; 24.2% with BT-549 breast; -17.6% (active) in the assay with MDA-MB-435 melanoma; 25.4% in the assay on SW-620 colon; 15.8% with MCF7 breast; 19.5% in the assay with HCT-116 colon. Moreover, the growth in the assay on HCC-2998 colon was 7.46% (active); in the assay on KM12 colon, 16.1%.
